Test results as given in PubChem BioAssay (Tox21).
Inconclusive results are not listed. Entries that show only a call come without a potency. The source made the active and inactive calls. Unless noted, the call rests on the fitted dose curve.

test system: not listed separately; test: qHTS assay to identify small molecule agonists of the estrogen receptor alpha (ER-alpha) signaling pathway in the presence of an antagonist - cell viability counter screen (AID 1259386; active means well fitted cell-killing curve with a large enough effect in the repeat runs;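 further: cells exposed to compounds for 22 h at 37 °C before the viability read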); details: VM7Luc4E2 viability, CellTiter-Fluor fluorescence, 22 h; series mostly up to 92.4 µM; activity change, negative = cytotoxicity: at the top concentration
Summary of the method: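 Cell viability in VM7Luc4E2 cells (endogenous full-length ER-alpha) measured by CellTiter-Fluor fluorescence in the same wells as the luciferase screen. Cells pre-cultured 5 days in charcoal-stripped serum, then treated 22 h with compounds at 15 concentrations plus 10.0nM ICI-182,780.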
Further: nearly all actives have a fitted effect of over 30% in size.

Row | SMILES | Potency | activity change, negative = cytotoxicity
1 | CC(=O)CCC=C(C)C | inactive | 
2 | N[C@H](Cc1c[nH]c2ccccc12)C(=O)O | inactive | 
3 | COc1ccc(C)cc1N | inactive | 
4 | CCCCCCCO | inactive | 
5 | OCc1ccccc1 | inactive | 
6 | O=C1c2ccccc2CCc2ccccc21 | inactive | 
7 | CCCCCCCCCCCCCCCC(=O)OC(C)C | inactive | 
8 | CC(=O)c1ccc(O)cc1 | inactive | 
9 | O=C(O)CCCCCCCCC(=O)O | inactive | 
10 | O=C(O)Cn1c(=O)n(Cc2ccc(Br)cc2F)c(=O)c2ccc(Cl)cc21 |  | -5.6% [at 42.5 µM] (inactive)
11 | CCCOC(=O)c1ccccc1 | inactive | 
12 | COc1ccc(CCC(C)=O)cc1 | inactive | 
13 | CCCCC(C=O)CC (stereo unspecified) | inactive | 
14 | CC(C)(C)c1cc(Cc2cc(C(C)(C)C)c(O)c(C(C)(C)C)c2)cc(C(C)(C)C)c1O | inactive | 
15 | O=C1C(c2[nH]c3ccccc3c2O)=Nc2ccccc21 | inactive | 
16 | CSc1ccc(Cl)cc1 | inactive | 
17 | CCO[Si](CCCN)(OCC)OCC | inactive | 
18 | CC(C)(Oc1ccc(CCNC(=O)c2ccc(Cl)cc2)cc1)C(=O)O |  | -6.51% [at 42.5 µM] (inactive)
19 | NCCNCCN | inactive | 

Row | SMILES | Potency | activity change, negative = cytotoxicity
20 | CCCCCCCC=O | inactive | 
21 | CCNC(=S)NCC | inactive | 
22 | O=C(O)/C=C/C(=O)O | inactive | 
23 | c1ccc(Oc2ccccc2)cc1 | inactive | 
24 | Nc1nc(N)nc(-c2ccccc2)n1 | inactive | 
25 | CN(C)c1ccc(O)c2c1C[C@H]1C[C@H]3[C@H](N(C)C)C(=O)C(C(N)=O)=C(O)[C@@]3(O)C(=O)C1=C2O |  | -5.96% [at 42.5 µM] (inactive)
26 | O=C1CCCC1 | inactive | 
27 | CC(C)CC(=O)CC(C)CC(C)C (stereo unspecified) | inactive | 
28 | N#Cc1ccccc1 | inactive | 
29 | Cc1ccc2ncccc2c1 | inactive | 
30 | CCCCCCCCCCCCCCCCO | inactive | 
31 | CC(=O)OC1CC(C)OC(C)O1 (stereo unspecified) | inactive | 
32 | CC(C)CCCCCCCOC(=O)CCCCC(=O)OCCCCCCCC(C)C | inactive | 
33 | OC1C(O)C(O)C(O)C(O)C1O (stereo unspecified) | inactive | 
34 | C=C(C)CNCC | inactive | 
35 | CC1(C)CC(N)CC(C)(CN)C1 (stereo unspecified) | inactive | 
36 | CC(=O)OCc1ccccc1 | inactive | 
37 | NCCCCCCN | inactive | 
38 | CCO[Si](CCC#N)(OCC)OCC | inactive | 

target: Progesterone receptor (Homo sapiens) (UniProt P06401); test: qHTS assay to identify small molecule agonists of the progesterone receptor (PR) signaling pathway (AID 1346784); details: PR-UAS-bla HEK293T, beta-lactamase FRET ratio, 16 h; series mostly up to 92.4 µM; activation: at the top concentration
Summary of the method: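 Compounds were tested for PR agonism in HEK 293T cells bearing a beta-lactamase gene under UAS control. Treatment lasted 16 hr at 37C; signal came from fluorescence of a FRET substrate.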

Chain of Progesterone receptor (Homo sapiens) (P06401 whole entry, looked up): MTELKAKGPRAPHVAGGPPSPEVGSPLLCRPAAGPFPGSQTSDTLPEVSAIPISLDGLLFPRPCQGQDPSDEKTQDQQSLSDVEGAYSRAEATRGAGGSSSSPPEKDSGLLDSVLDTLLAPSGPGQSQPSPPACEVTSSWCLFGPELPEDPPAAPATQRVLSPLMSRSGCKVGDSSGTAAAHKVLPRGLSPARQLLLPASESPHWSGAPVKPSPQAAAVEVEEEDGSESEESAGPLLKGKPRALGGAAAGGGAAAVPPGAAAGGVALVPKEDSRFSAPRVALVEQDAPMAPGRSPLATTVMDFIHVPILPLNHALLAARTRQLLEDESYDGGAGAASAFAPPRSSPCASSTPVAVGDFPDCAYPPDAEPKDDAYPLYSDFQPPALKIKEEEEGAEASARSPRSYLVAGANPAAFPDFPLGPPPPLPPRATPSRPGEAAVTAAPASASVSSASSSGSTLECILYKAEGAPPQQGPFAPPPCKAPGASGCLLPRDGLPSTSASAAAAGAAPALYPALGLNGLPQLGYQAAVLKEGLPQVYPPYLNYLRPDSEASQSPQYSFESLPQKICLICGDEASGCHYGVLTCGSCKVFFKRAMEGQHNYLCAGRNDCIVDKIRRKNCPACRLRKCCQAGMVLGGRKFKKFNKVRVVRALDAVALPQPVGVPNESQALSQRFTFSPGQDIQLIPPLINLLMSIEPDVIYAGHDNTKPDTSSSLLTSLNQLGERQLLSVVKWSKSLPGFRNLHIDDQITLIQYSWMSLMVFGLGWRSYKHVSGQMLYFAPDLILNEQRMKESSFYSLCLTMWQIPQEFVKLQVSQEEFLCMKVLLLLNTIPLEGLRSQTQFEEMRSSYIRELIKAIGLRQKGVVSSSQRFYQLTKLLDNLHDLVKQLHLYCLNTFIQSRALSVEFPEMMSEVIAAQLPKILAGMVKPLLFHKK

Row | SMILES | Potency | activation
39 | CC(=O)CCC=C(C)C | inactive | 
40 | N[C@H](Cc1c[nH]c2ccccc12)C(=O)O | inactive | 
41 | COc1ccc(C)cc1N | inactive | 
42 | CCCCCCCO | inactive | 
43 | OCc1ccccc1 | inactive | 
44 | O=C1c2ccccc2CCc2ccccc21 | inactive | 
45 | CCCCCCCCCCCCCCCC(=O)OC(C)C | inactive | 
46 | CC(=O)c1ccc(O)cc1 | inactive | 
47 | O=C(O)CCCCCCCCC(=O)O | inactive | 
48 | O=C(O)Cn1c(=O)n(Cc2ccc(Br)cc2F)c(=O)c2ccc(Cl)cc21 | inactive | 
49 | CCCOC(=O)c1ccccc1 | inactive | 
50 | COc1ccc(CCC(C)=O)cc1 | inactive | 
51 | CCCCC(C=O)CC (stereo unspecified) | inactive | 
52 | CC(C)(C)c1cc(Cc2cc(C(C)(C)C)c(O)c(C(C)(C)C)c2)cc(C(C)(C)C)c1O |  | -0.781% (inactive)
53 | O=C1C(c2[nH]c3ccccc3c2O)=Nc2ccccc21 | inactive | 
54 | CSc1ccc(Cl)cc1 | inactive | 
55 | CCO[Si](CCCN)(OCC)OCC | inactive | 
56 | CC(C)(Oc1ccc(CCNC(=O)c2ccc(Cl)cc2)cc1)C(=O)O | inactive | 
57 | NCCNCCN | inactive | 

Row | SMILES | Potency | activation
58 | CCCCCCCC=O | inactive | 
59 | CCNC(=S)NCC | inactive | 
60 | O=C(O)/C=C/C(=O)O | inactive | 
61 | c1ccc(Oc2ccccc2)cc1 | inactive | 
62 | Nc1nc(N)nc(-c2ccccc2)n1 | inactive | 
63 | CN(C)c1ccc(O)c2c1C[C@H]1C[C@H]3[C@H](N(C)C)C(=O)C(C(N)=O)=C(O)[C@@]3(O)C(=O)C1=C2O | inactive | 
64 | O=C1CCCC1 | inactive | 
65 | CC(C)CC(=O)CC(C)CC(C)C (stereo unspecified) | inactive | 
66 | N#Cc1ccccc1 | inactive | 
67 | Cc1ccc2ncccc2c1 | inactive | 
68 | CCCCCCCCCCCCCCCCO | inactive | 
69 | CC(=O)OC1CC(C)OC(C)O1 (stereo unspecified) | inactive | 
70 | CC(C)CCCCCCCOC(=O)CCCCC(=O)OCCCCCCCC(C)C | inactive | 
71 | OC1C(O)C(O)C(O)C(O)C1O (stereo unspecified) | inactive | 
72 | C=C(C)CNCC | inactive | 
73 | CC1(C)CC(N)CC(C)(CN)C1 (stereo unspecified) | inactive | 
74 | CC(=O)OCc1ccccc1 | inactive | 
75 | NCCCCCCN | inactive | 
76 | CCO[Si](CCC#N)(OCC)OCC | inactive | 
